According to PubChem BioAssay AID1159580 (chemical genetic matrix, 2015):
Out of some 5,500 compounds screened, about 2,000 (36%) were called active. Roughly 18% stayed inconclusive and do not appear here. Cut-off read from the data, not from the text of the source: active = normalized growth mostly below about 0.91 (no sharp cut-off); inconclusive = no clear call, values can overlap the other calls; inactive = mostly above about 0.92. Some of the results follow.

Test: chemical genetic growth profiling, strain panel (AID 1159580);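 note: tested at 20 µM; growth read once vehicle control cultures reached saturation at 30 °C; 1 = growth at the plate median or of vehicle wells; lower values mean less growth of the strain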
Settings: S. cerevisiae deletion strains, growth OD

Measured: normalized growth

O=S(=O)(c1cccc2c(I)cccc12)N1CCCNCC1
inactive: locus YAL013W, strain DEP1, stronger effect = lower value 0.983 | locus YAL040C, strain CLN3, stronger effect = lower value 0.979 | locus YCL061C, strain MRC1 (second series), stronger effect = lower value 0.984 | locus YDR150W, strain NUM1, stronger effect = lower value 0.991 | locus YDR363W, strain ESC2, stronger effect = lower value 0.958 | locus YER002W, strain NOP16, stronger effect = lower value 1.01 | locus YGR078C, strain PAC10, stronger effect = lower value 0.982 | locus YGR229C, strain SMI1, stronger effect = lower value 1 | locus YJR075W, strain HOC1, stronger effect = lower value 1.01 | locus YNL128W, strain TEP1, stronger effect = lower value 1.06 | locus YNL153C, strain GIM3, stronger effect = lower value 0.927 | locus YNL175C, strain NOP13, stronger effect = lower value 0.995 | locus YNL197C, strain WHI3, stronger effect = lower value 0.986 | locus YNL224C, strain SQS1, stronger effect = lower value 1.02 | locus YOR083W, strain WHI5 (second series), stronger effect = lower value 0.932 | locus YPL241C, strain CIN2, stronger effect = lower value 0.984
